aSyn 5UTR act = Activators via SNCA 5'UTR binding, MLPCN | alpha-synuclein 5'UTR reporter, activators screen | activity score, % (tested at 7.5 µM), hits read low | 7.1% of 300,000 active | AID 1814; in the data active means activity score below about -60%
Hits are given with their value; i = inactive. Not all results are given here.

SMILES	aSyn 5UTR act
COC(=O)c1ccc(COc2ccc3c(c2)CCC3)o1	-130
Cc1nc2c(oc3ccccc32)c(=O)o1	-84
COc1ccc(OCc2nc(N)nc(Nc3ccc(C)cc3)n2)cc1	-69
Cn1c2ccccc2c(=O)c2cc(C#Cc3ccc(N)cc3)ccc21	-89.1
CC(=O)Nc1ccc(N=Cc2ccc(OCc3ccccc3)cc2)cc1	-129
COC(=O)c1sccc1NC(=O)c1ccc(Br)s1	-67
CCOC(=O)c1cn(CC)c2c(ccc3ccccc32)c1=O	-89.7
CCC(=O)NCCc1nc2cc(NC(=O)c3ccccc3Cl)ccc2n1C	-78
O=C1C2C3C=CC(C3)C2C(=O)N1/N=C/c1ccc(-c2ccccc2[N+](=O)[O-])o1 (stereo unspecified)	-76.6
O=C(Nc1ncc(Cc2ccccc2)s1)C1COc2ccccc2O1 (stereo unspecified)	-189.9
O=[N+]([O-])c1cc(-c2ccc(/C=N/c3nc4ccccn4c3-c3ccco3)o2)ccc1Cl	-73.9
COc1ccccc1NC(=O)C(C/C=C(\C)Cl)C(C)=O (stereo unspecified)	-73
Cc1cc(C(=O)NC2CCCc3c2cnn3-c2cccc(C)c2C)no1 (stereo unspecified)	-117.7
O=C(CNS(=O)(=O)c1ccc2ccccc2c1)OCc1csc(-c2ccccc2)n1	-62
Nc1ccc(C#Cc2ccc3oc4ccccc4c(=O)c3c2)cc1	-66.3
CCn1cnc2sc(C(=O)Oc3ccc(Br)cc3)c(C)c2c1=O	-77.0
Cc1c(Cl)cccc1N/C(SCC(=O)N1CCCCCC1)=C(/C#N)c1nc2ccccc2s1	-66.2
COc1ccccc1NC(=O)c1ccc2c(c1)OCO2	-125.1
O=C(Nc1ccccc1)c1cc2ccccc2c(=O)s1	-209
CC(=O)c1ccc(NC(=O)c2cc(C)nc3ccccc23)cc1	-101
O=[N+]([O-])c1cc(N=Nc2ccc3ccccc3c2)ccc1O	-104.5
CCOC(=O)c1sc(=NC(=O)c2ccc(C)cc2)n(C)c1C	-195.9
OCc1cc(Br)ccc1OCc1nc2ccccc2s1	-70
CC1(C)Cc2c(sc(NC(=O)c3ccco3)c2C#N)CO1	-100.3
CCOC(=O)c1cnc(Nc2nc3ccccc3o2)nc1C	i
SMILES	aSyn 5UTR act
CC(C)Nc1ncnc2c1cnn2-c1ccc(Cl)cc1	i
COc1ccc(NC(=O)c2sccc2C)c([N+](=O)[O-])c1	-184.2
CCOC(=O)Cn1cncc1-c1ccc([N+](=O)[O-])cc1	-119
O=C(CSc1nnc(-c2ccc(Br)cc2)o1)Nc1cccc(C(=O)O)c1	i
O=C(NCCc1ccccc1)c1cc(-c2ccco2)on1	-321
CC(=O)c1cccc(NC(=O)Nc2nc(C)cc(C)n2)c1	-85
CCOC(=O)c1sc(NC(=O)/C=C/c2ccccc2)nc1C	-95
O=[N+]([O-])c1[nH]cnc1/C=C/c1ccccc1	-65
COc1ccc(NC(=O)c2cc3ccccc3[nH]2)cc1	-228
Cc1ccc2c(c1)COc1c3ccc(C(=O)N4CCCCC4)cc3nn1-2	-108
CCOc1cc(/C=C2/NC(=S)NC2=O)ccc1OCc1ccc([N+](=O)[O-])cc1	i
CC(O)CNCCCCOc1ccc(OCc2ccccc2)cc1 (stereo unspecified)	-93
CC(=O)Nc1ccc(Nc2ncnc3c2cnn3-c2cccc(C)c2)cc1	-159
COC(=O)CCCNC(=O)CCc1nnc(-c2ccc(-c3ccccc3)cc2)o1	i
NC(=O)c1ccccc1Nc1nc2nc3ccccc3c(=O)n2cc1Br	-83
COc1ccc(-c2coc3cc(OC(=O)N4CCOCC4)ccc3c2=O)cc1	-67
Cc1ccc(SCCSc2nc(C)cc(=O)[nH]2)cc1	-133
CC(C)(C)n1nc2c(c1NC(=O)c1cc([N+](=O)[O-])ccc1Cl)CS(=O)(=O)C2	-95
O=[N+]([O-])c1ccc(O)c2ncccc12	i
N#Cc1cc2c(nc1SCC(=O)Nc1sc3c(c1C#N)CCC3)CCC2	-141
Cc1ccc2c(c1)=C(c1sc(N(C)c3ccc(O)cc3)nc1O)C(=O)N=2	-68
Cc1ccc2nc(N(CCCN(C)C)C(=O)c3ccc4ncsc4c3)sc2c1	-84
CCOc1ccc(NC(=O)CSc2nncc(=O)[nH]2)cc1	-76
COc1ccc(CCC(=O)Nc2sccc2C#N)cc1	-156.0
COc1ccc(-c2noc(CCc3ccccc3)n2)cc1	-148
SMILES	aSyn 5UTR act
Cc1cc(N2CCN(c3ccccc3F)CC2)nc2cc(O)ccc12	-64
COc1ccc(-c2nsc3c(N4CCN(C(=O)c5ccco5)CC4)ncnc23)cc1	-64.2
COc1cc(NC(=O)C(C)C)ccc1NC(=O)c1cc2ccccc2o1	-166.3
CSc1ccc(/C=N/NC(=O)c2ccccc2Cl)cc1	-109.2
COc1ccc(NC(=O)CN(C)C(=O)/C=C/c2ccc(S(=O)(=O)N3CCCCCC3)cc2)cc1	i
O=C(Nc1ccc2ccccc2c1)c1cnccn1	-129
Cc1cccc(/C(N)=N/OC(=O)N2c3ccccc3Sc3ccccc32)c1	-70.4
O=[N+]([O-])c1ccc(O)c(/C=N/Nc2ccccc2Cl)c1	-85
CC(C)(C)c1ccc(-n2ncc3c2CCCC3NC(=O)c2cnccn2)cc1 (stereo unspecified)	-68
COC(=O)c1c(-c2ccncc2)csc1NC(=O)c1ccoc1C	-119.9
COc1ccc(CC(=O)c2ccc(O)cc2O)cc1	-85
CCOC(=O)N1CC=C2C(C#N)=C(N)C(C#N)(C#N)[C@H](c3ccc(OCC)c(OCC)c3)[C@H]2C1	-78
Cc1cccc2cc(C#N)c(SCC#N)nc12	i
O=C(Nc1ccccc1)c1ccc(NC(=O)C2CC2)cc1	-105
COc1ccc2cc(-c3csc(-c4cccnc4)n3)ccc2c1	-251
O=[N+]([O-])c1cc(/C=N/N/C(=N/c2ccccn2)c2ccccn2)ccc1O	-91
CC(=O)c1cccc(Nc2ccc(-c3ccccc3F)nn2)c1	-155
c1ccc(-n2nnnc2Oc2ccc(-c3nnco3)cc2)cc1	-62.0
Cc1ccc(NC(=S)Nc2cccc3cnccc23)cc1	-102
CN1CCN(c2ccccc2NC(=O)c2cc3c(s2)-c2ccccc2OC3)CC1	-71
CN1CCN(c2ccc(-c3cccc(NC(=O)COc4ccc(Cl)cc4)c3)nn2)CC1	-131
Cc1ccc(N2C(=O)/C(=C/c3ccco3)SC2=S)cc1	-94
C/C(=N\N=C\c1ccccc1)c1nnn(-c2nonc2N)c1C	-82
O=C(CC1C(=O)NCCN1Cc1ccc(F)cc1Cl)NCc1ccon1 (stereo unspecified)	-68
CC(C)OC(=O)CNc1n[nH]c(=S)[nH]c1=O	-131.2
SMILES	aSyn 5UTR act
COc1ccc(/C=C/C(=O)OCC(=O)c2ccc3c(c2)NC(=O)CO3)c(OC)c1	i
Nc1nc(Cl)nc2ccc(Br)cc12	-122.8
C/C(CC(=O)Nc1cccc2c1CCCC2)=N\NC(=O)c1ccccc1N	-110
O=C(NC1CCCCCC1)c1cc2ccccc2oc1=O	-139.2
O=C(Nc1ccc2oc(=O)ccc2c1)c1ccc2ccccc2c1	-66.9
COc1ccc(S(=O)(=O)N2CCN(c3ccccn3)CC2)cc1[N+](=O)[O-]	i
CN(C)S(=O)(=O)c1ccc(C(=O)NCCSc2ccccc2)cc1	-115.5
CC1CCc2c(sc3nc(CSc4n[nH]c(N)n4)[nH]c(=O)c23)C1 (stereo unspecified)	-92.3
CC(C)(C)c1ccc(C(=O)Nc2ccc(CN3CCS(=O)(=O)CC3)cc2)cc1	-68
CCOC(=O)NC(=O)CSc1nc(-c2ccc(C)c(C)c2)cn1-c1ccccc1	-154

Screening results (PubChem)
